Assay results published in PubChem BioAssay (Tox21).
Inconclusive results are not listed. Activity calls are given as the source filed them. Unless noted, calls follow the shape of the dose curve; as a rule, active = well fitted curve in the direction sought with a large enough effect in the repeat runs; inconclusive = weak or mixed curves; inactive = no such curve, though single readings can be large; an effect the other way counts as inactive or inconclusive.

Legend:
[1] = target: Retinoic acid receptor RXR-alpha (Homo sapiens) (UniProt P19793); test: qHTS assay to identify small molecule agonists of the RXR signaling pathway (AID 1159527; calls by dose curve; also: nearly all actives have a fitted effect of over 35% in size; also: potency is read from the fitted curve at half-maximal effect); settings: HEK293T RXRa-UAS-bla, beta-lactamase ratio, 16 h; series mostly up to 76.8 µM
Method in brief: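 Beta-lactamase reporter assay, agonist format. Engineered HEK 293T line, charcoal-stripped FBS at 2%, overnight (16 hr) exposure, fluorescence at 460 and 530 nm after 405 nm excitation.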

[2] = qHTS assay to identify small molecule antagonists of the retinoid acid receptor (RAR) signaling pathway - cell viability counter screen (AID 1159551); settings: C3RL4 cells viability, ATP luminescence (CellTiter-Glo), 6 h; series mostly up to 92.4 µM; also: nearly all actives have a fitted effect of over 35% in size
Method in brief: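 Viability of C3RL4 cells is quantified from ATP by luminescence after 6 h treatment at 37 C with compounds and 1 uM retinol.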

[3] = qHTS assay to identify small molecule antagonists of the retinoic acid receptor (RAR) signaling pathway (AID 1159552; also: nearly all actives have a fitted effect of over 50% in size); settings: C3RL4 RARE luciferase reporter, retinol-stimulated, 6 h; series mostly up to 92.4 µM
Method in brief: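 Readout: luciferase luminescence, 30 min post-reagent at RT. Setup: C3RL4 RARE reporter cells, compounds plus retinol 1 uM final, 6 hr incubation at 37 C and 5% CO2.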

[4] = qHTS assay to identify small molecule antagonists of the estrogen related receptor (ERR) signaling pathway from Tox21 library - cell viability counter screen (AID 1224834); settings: ERR reporter cells viability, CellTiter-Fluor, 17.5 h; series mostly up to 92.4 µM; also: nearly all actives have a fitted effect of over 30% in size; also: potency is read from the fitted curve at half-maximal effect
Method in brief: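 In this quantitative HTS format, ERR cells receive compounds in DMSO and are incubated for 17.5 h at 37 C. Live-cell protease activity is then detected with CellTiter-Fluor.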

[5] = qHTS assay to identify small molecule antagonists of the constitutive androstane receptor (CAR) signaling pathway - cell viability counter screen (AID 1224837); settings: HepG2-CYP2B6-hCAR viability, CellTiter-Fluor, 23 h, co-treated with 50 nM CITCO; series mostly up to 92.4 µM; also: nearly all actives have a fitted effect of over 45% in size; also: potency is read from the fitted curve at half-maximal effect
Method in brief: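 In quantitative HTS format, compounds at 15 concentrations were applied to HepG2 cells double-transfected with hCAR and CYP2B6-2.2kb under 50 nM CITCO stimulation; live-cell protease activity was read after 23 hr via CellTiter-Fluor.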

[6] = target: Nuclear receptor subfamily 1 group I member 3 (Homo sapiens) (UniProt Q14994); test: qHTS assay to identify small molecule antagonists of the constitutive androstane receptor (CAR) signaling pathway (AID 1224838); settings: HepG2-CYP2B6-hCAR luciferase, CITCO-stimulated, 24 h; series mostly up to 92.4 µM; also: nearly all actives have a fitted effect of over 40% in size
Method in brief: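 CITCO-stimulated (50 nM final) HepG2 cells stably transfected with hCAR and CYP2B6-2.2kb luciferase were exposed to compounds at 15 concentrations for 24 h at 37 C/5% CO2. A luciferase reagent was added and luminescence recorded after 30 min.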

[7] = target: Nuclear receptor subfamily 1 group I member 3 (Homo sapiens) (UniProt Q14994); test: qHTS assay to identify small molecule agonists of the constitutive androstane receptor (CAR) signaling pathway (AID 1224839); settings: HepG2 hCAR CYP2B6-luciferase, agonist mode, 24 h; series mostly up to 92.4 µM; also: nearly all actives have a fitted effect of over 15% in size; also: potency is read from the fitted curve at half-maximal effect;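 as to activation: HepG2 cells stably carrying human CAR and a CYP2B6 luciferase reporter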
Method in brief: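 In this screen, CAR-driven CYP2B6 promoter activity is measured by luminescence in HepG2-CYP2B6-hCAR cells after 24 h with test compounds and 0.75 uM PK11195 (final concentration).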

[8] = qHTS assay to identify small molecule antagonists of the estrogen related receptor signaling pathway with the pleiotropic PPARgamma coactivator (PGC) from Tox21 10K library - cell viability counter screen (AID 1224840; active = well fitted cell-killing curve with a large enough effect in the repeat runs, not every such curve was filed as active; also: nearly all actives have a fitted effect of over 40% in size; also: potency is read from the fitted curve at half-maximal effect); settings: PGC/ERR reporter cells viability, CellTiter-Fluor, 17.5 h; series mostly up to 92.4 µM
Method in brief: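 Viability counter screen, PGC/ERR cells: 17.5 h compound exposure at 37 C, CellTiter-Fluor fluorescence endpoint.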

[9] = qHTS assay to identify small molecule antagonists of the estrogen related receptor signaling pathway with the pleiotropic PPARgamma coactivator (PGC) from Tox21 10K library (AID 1224841; call rule not given here; also: actives are mostly falling curves and most rising ones were filed inactive; nearly all actives have a fitted effect of over 50% in size; also: potency is read from the fitted curve at half-maximal effect); settings: PGC/ERR reporter cell line, ONE-Glo luciferase, 18 h; series mostly up to 92.4 µM
Method in brief: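 In the PGC/ERR line, DMSO solutions of test chemicals are pin-delivered to 2,000 cells/well six hours after dispensing. Following eighteen hours' incubation, One-Glo reagent is added and luminescence recorded.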

[10] = qHTS assay to identify small molecule agonists of the estrogen related receptor signaling pathway with the pleiotropic PPARgamma coactivator (PGC) from Tox21 10K library (AID 1224842); settings: PGC/ERR reporter cell line, luciferase ONE-Glo, 18 h; series mostly up to 92.4 µM; also: nearly all actives have a fitted effect of over 15% in size; also: potency is read from the fitted curve at half-maximal effect
Method in brief: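 Luminescence from One-Glo (30 min, room temperature) measured after PGC/ERR cells had 18 h at 37 C with pinned compound (23 nL in DMSO). Cells had been seeded at 2,000 per well and pre-incubated 6 h.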

[11] = qHTS assay to identify small molecule agonists of the retinoic acid receptor (RAR) signaling pathway (AID 1159553); settings: C3RL4 RARE luciferase reporter, agonist, 6 h; activation: at 73.3 µM (top of the series); also: potency is read from the fitted curve at half-maximal effect
Method in brief: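 Compounds dissolved in DMSO were pinned onto C3RL4 cells seeded the previous day, and plates were held 6 hr at 37 C. RARE-driven luciferase output was then read by luminescence.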

[12] = target: Luciferin 4-monooxygenase (Photinus pyralis) (UniProt P08659); test: qHTS assay to identify small molecule inhibitors of firefly luciferase (AID 1224835); also: nearly all actives have a fitted effect of over 25% in size; also: potency is read from the fitted curve at half-maximal effect; settings: purified P. pyralis luciferase, luminescence inhibition; series mostly up to 52.9 µM
Method in brief: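 Inhibition of purified Photinus luciferase is measured by luminescence. Substrate levels (D-luciferin, ATP) sit at their KM values. Each compound is tested in a concentration series.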

[13] = qHTS assay to identify small molecule agonists of the constitutive androstane receptor (CAR) signaling pathway - cell viability counter screen (AID 1224836); settings: HepG2-CYP2B6-hCAR viability, CellTiter-Fluor, 23 h, PK11195 added to every well; series mostly up to 92.4 µM; also: nearly all actives have a fitted effect of over 45% in size; also: potency is read from the fitted curve at half-maximal effect
Method in brief: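 Compound titrations (15 concentrations) went onto HepG2-CYP2B6-hCAR cells 4 h after seeding, alongside PK11195 at a final 0.75 uM; a 23 h, 37 C/5% CO2 incubation preceded CellTiter-Fluor viability measurement.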

[14] = qHTS assay to identify small molecule agonists of the RXR signaling pathway - cell viability counter screen (AID 1159529); settings: RXR-alpha-bla HEK293T viability, CellTiter-Glo, 16 h; series mostly up to 76.8 µM; also: nearly all actives have a fitted effect of over 50% in size; also: potency is read from the fitted curve at half-maximal effect
Method in brief: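 Same-well viability check after the LiveBLAzer FRET read: CellTiter-Glo added, luminescence measured after 30 min at room temperature. Reporter HEK 293T cells had been treated with compounds for 16 hr following a 5 hr preincubation.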

Measured: Potency

Luciferin 4-monooxygenase (Photinus pyralis), sequence (P08659 whole entry, looked up): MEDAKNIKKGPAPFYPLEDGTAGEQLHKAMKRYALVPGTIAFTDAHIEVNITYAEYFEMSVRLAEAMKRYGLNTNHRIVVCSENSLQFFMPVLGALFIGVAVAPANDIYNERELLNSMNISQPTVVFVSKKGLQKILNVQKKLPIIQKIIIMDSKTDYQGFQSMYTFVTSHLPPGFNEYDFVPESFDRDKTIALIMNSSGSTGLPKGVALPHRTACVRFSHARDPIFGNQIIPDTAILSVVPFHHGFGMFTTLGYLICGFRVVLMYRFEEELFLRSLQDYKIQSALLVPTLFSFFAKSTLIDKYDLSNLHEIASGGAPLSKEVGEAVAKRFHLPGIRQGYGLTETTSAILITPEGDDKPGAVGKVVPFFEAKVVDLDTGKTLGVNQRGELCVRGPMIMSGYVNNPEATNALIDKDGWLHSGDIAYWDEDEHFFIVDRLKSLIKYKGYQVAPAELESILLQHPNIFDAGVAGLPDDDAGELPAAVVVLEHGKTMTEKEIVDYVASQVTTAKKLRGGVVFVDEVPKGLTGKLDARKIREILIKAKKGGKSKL
Retinoic acid receptor RXR-alpha (Homo sapiens), sequence (P19793 whole entry, looked up): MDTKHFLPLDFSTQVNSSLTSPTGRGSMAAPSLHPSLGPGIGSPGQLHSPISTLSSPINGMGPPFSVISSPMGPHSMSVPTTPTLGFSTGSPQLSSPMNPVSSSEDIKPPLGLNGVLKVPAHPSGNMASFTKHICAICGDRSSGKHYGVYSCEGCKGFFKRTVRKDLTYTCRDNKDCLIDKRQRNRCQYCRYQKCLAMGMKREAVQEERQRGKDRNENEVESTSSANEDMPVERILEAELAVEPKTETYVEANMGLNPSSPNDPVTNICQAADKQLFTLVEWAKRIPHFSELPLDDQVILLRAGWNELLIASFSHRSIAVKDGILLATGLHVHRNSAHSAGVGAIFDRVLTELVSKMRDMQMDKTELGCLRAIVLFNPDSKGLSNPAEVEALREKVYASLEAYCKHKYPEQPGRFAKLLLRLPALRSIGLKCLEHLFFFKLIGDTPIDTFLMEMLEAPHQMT
Nuclear receptor subfamily 1 group I member 3 (Homo sapiens), sequence (Q14994 whole entry, looked up): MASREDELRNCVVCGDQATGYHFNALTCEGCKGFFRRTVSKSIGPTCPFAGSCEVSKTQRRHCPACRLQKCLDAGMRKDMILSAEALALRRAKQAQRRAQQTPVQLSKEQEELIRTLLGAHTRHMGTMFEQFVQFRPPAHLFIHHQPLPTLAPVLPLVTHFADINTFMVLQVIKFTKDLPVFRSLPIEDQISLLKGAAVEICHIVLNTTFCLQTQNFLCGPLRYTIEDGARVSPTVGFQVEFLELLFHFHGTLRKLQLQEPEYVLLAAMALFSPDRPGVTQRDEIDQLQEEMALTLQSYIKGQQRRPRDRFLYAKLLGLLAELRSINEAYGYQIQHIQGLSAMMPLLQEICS

CC(CN(C)C)C(C)(O)Cc1ccc(Cl)cc1 (stereo unspecified)
not listed: [11] | [12] | [13] | [14]
inactive: all other assays above

C=C1CCC2CC1C2(C)C (stereo unspecified)
not listed: [6] | [7] | [9] | [10] | [14]
inactive: all other assays above

OCCOCC#CCOCCO
inactive: [1] | [2] | [12] | [13] | [5] | [6] | [7] | [8]

CCCCOc1ccc(OCCCN2CCOCC2)cc1
active: [11] 21.1 µM
not listed: [7] | [9] | [10] | [14]
inactive: all other assays above

O=C1NCCN1CCO
not listed: [4] | [9] | [10] | [11] | [14]
inactive: all other assays above

O=C(OC(=O)c1ccccc1)c1ccccc1
inactive: [1] | [2] | [4] | [12] | [13] | [5] | [8]

O=C=Nc1ccc(Cl)c(Cl)c1
not listed: [9] | [12] | [14]
inactive: all other assays above

CCCCCC[C@@H](O)C/C=C\CCCCCCCC(=O)OCC(O)CO (stereo partly specified)
active: [1] 49 µM
not listed: [6] | [7] | [9] | [14]
inactive: all other assays above

N#[N+]c1ccc2c(S(=O)(=O)[O-])cccc2c1O
active: [12] 44.8 µM
not listed: [10] | [14]
inactive: all other assays above

C=C1C[C@@]23CC[C@H]4[C@@](C)(CCC[C@@]4(C)C(=O)O[C@@H]4O[C@H](CO)[C@@H](O)[C@H](O)[C@H]4O)[C@@H]2CC[C@]1(O[C@@H]1O[C@H](CO)[C@@H](O)[C@H](O[C@@H]2O[C@H](CO)[C@@H](O)[C@H](O)[C@H]2O)[C@H]1O[C@@H]1O[C@H](CO)[C@@H](O)[C@H](O)[C@H]1O)C3
not listed: [11] | [14]
inactive: all other assays above

CCCCCC[C@@H](O)C/C=C\CCCCCCCC(=O)O
active: [1] 49 µM
not listed: [3] | [11] | [13] | [14]
inactive: all other assays above

Cc1cc(O)ccc1O
active: [14] 22.1 µM | [8] 61.8 µM
inactive: [1] | [12] | [13] | [5] | [6] | [9]

CCCCCCCCCCC(=O)O
inactive: [2] | [3] | [11] | [4] | [13] | [5] | [8]
active: [1] 49.6 µM | [12] 57.1 µM

CCC(=O)OC
not listed: [9] | [10] | [12] | [14]
inactive: all other assays above

CC1(C)O[C@@H]2C[C@H]3[C@@H]4C[C@H](F)C5=CC(=O)C=C[C@]5(C)[C@H]4[C@@H](O)C[C@]3(C)[C@]2(C(=O)CO)O1
not listed: [3] | [9] | [10] | [11] | [12]
inactive: all other assays above

O=C(O)CCCCCCCCCCCBr
active: [12] 56.6 µM
not listed: [9] | [10] | [11] | [14]
inactive: all other assays above

NC(=O)c1ccncc1
not listed: [14]
inactive: all other assays above

CCOC(=O)c1ccc(OCCN2C[C@H](O)[C@@H](O)[C@H](O)[C@H]2CO)cc1
not listed: [3] | [9] | [10] | [11] | [12]
inactive: all other assays above

Cc1ccc(C(C)(C)O)cc1
not listed: [3] | [9] | [10] | [11] | [12]
inactive: all other assays above

O=C=Nc1cccc(C(F)(F)F)c1
inactive: [1] | [2] | [12] | [13] | [5] | [8] | [10]

O=C1CCCCCCCCCCOCCCCO1
not listed: [9] | [10] | [14]
inactive: all other assays above

COc1ncnc(NS(=O)(=O)c2ccc(N)cc2)c1OC
not listed: [9] | [11] | [14]
inactive: all other assays above

O=c1c(O)c(-c2ccc(O)cc2)oc2cc(O)cc(O)c12
active: [11] 18.4 µM | [7] 36.8 µM
not listed: [2] | [4] | [12]
inactive: all other assays above

O=[N+]([O-])c1cc(C2CCCCC2)c(O)c([N+](=O)[O-])c1
active: [4] 12.2 µM | [12] 39.8 µM | [13] 12.2 µM | [5] 15.3 µM | [8] 12.2 µM | [9] 4.84 µM
inactive: [1] | [2] | [11] | [7]

CCC=CC#N
not listed: [3] | [4] | [9] | [10] | [11]
inactive: all other assays above

O=C1NC(=O)c2cc([N+](=O)[O-])ccc21
inactive: [1] | [2] | [3] | [11] | [4] | [13] | [5] | [8]

CCOC(=O)c1ccc(I)cc1
active: [12] 50.7 µM | [10] 4.9 µM
not listed: [6] | [7] | [11] | [14]
inactive: all other assays above

CCCCCCCC/C=C\CCCCCCCCCCCC(=O)O
not listed: [9] | [10] | [12] | [13] | [14]
inactive: all other assays above
